Assay results from the supplement of paper PMC8975748.
Structures can show the parent of a compound that is named as a salt. ± gives the standard deviation of the averaged measurements.

Key:
[1] = tested on: Saccharomyces cerevisiae BY4741 SeMeCo community; assay: mean cell size (pixel area) (pixels); higher = larger cells; details: 10 µM; 24 h; SM minimal medium
Summary of the method: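 Mean cell pixel area per well was determined by automated confocal microscopy with Harmony analysis of paraformaldehyde-fixed cells. The cells, a Saccharomyces cerevisiae BY4741 community of four plasmids that each complement one auxotrophy and carry a fluorescent marker, were incubated for 24 h with drug at a final 10 µM in SM medium in 384-well plates. Numbers are averaged over 3 replicates. Same SeMeCo high-content imaging drug screen: Selleck FDA-approved drugs at 10 µM, 24 h in SM medium, 384-well plates, 3 replicates.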

[2] = tested on: Saccharomyces cerevisiae BY4741 SeMeCo community; assay: z-score of prototroph abundance vs DMSO median; higher = larger share of this subpopulation than in DMSO controls; details: 10 µM; 24 h; SM minimal medium; subpopulation (auxotrophy): Prototroph
Summary of the method: (§1)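 A Saccharomyces cerevisiae BY4741 community carried four plasmids, each restoring one auxotrophy and encoding a distinct fluorescent protein. It was pre-grown overnight to OD600 1.0, diluted to 0.3, and 70 µl was added to 384-well plates acoustically predosed with library drugs (10 µM final), then grown 24 h in minimal SM medium. Cells were paraformaldehyde-fixed and imaged by automated confocal microscopy, with single-auxotroph fluorescent strains setting thresholds and autofluorescence correction. Each subpopulation's abundance was scored as a z-score against the vehicle-well median.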

[3] = tested on: Saccharomyces cerevisiae BY4741 SeMeCo community; assay: z-score of subpopulation abundance vs DMSO median, subpopulation auxotrophic for M; higher = larger share of this subpopulation than in DMSO controls; details: 10 µM; 24 h; SM minimal medium; subpopulation (auxotrophy): M
Summary of the method: as §1

[4] = tested on: Saccharomyces cerevisiae BY4741 SeMeCo community; assay: z-score of subpopulation abundance vs DMSO median, subpopulation auxotrophic for U; higher = larger share of this subpopulation than in DMSO controls; details: 10 µM; 24 h; SM minimal medium; subpopulation (auxotrophy): U
Summary of the method: as §1

[5] = tested on: Saccharomyces cerevisiae BY4741 SeMeCo community; assay: z-score of subpopulation abundance vs DMSO median, subpopulation auxotrophic for H; higher = larger share of this subpopulation than in DMSO controls; details: 10 µM; 24 h; SM minimal medium; subpopulation (auxotrophy): H
Summary of the method: as §1

[6] = tested on: Saccharomyces cerevisiae BY4741 SeMeCo community; assay: z-score of subpopulation abundance vs DMSO median, subpopulation auxotrophic for LM; higher = larger share of this subpopulation than in DMSO controls; details: 10 µM; 24 h; SM minimal medium; subpopulation (auxotrophy): LM
Summary of the method: as §1

[7] = tested on: Saccharomyces cerevisiae BY4741 SeMeCo community; assay: z-score of subpopulation abundance vs DMSO median, subpopulation auxotrophic for HM; higher = larger share of this subpopulation than in DMSO controls; details: 10 µM; 24 h; SM minimal medium; subpopulation (auxotrophy): HM
Summary of the method: as §1

[8] = tested on: Saccharomyces cerevisiae BY4741 SeMeCo community; assay: z-score of subpopulation abundance vs DMSO median, subpopulation auxotrophic for HU; higher = larger share of this subpopulation than in DMSO controls; details: 10 µM; 24 h; SM minimal medium; subpopulation (auxotrophy): HU
Summary of the method: as §1

[9] = tested on: Saccharomyces cerevisiae BY4741 SeMeCo community; assay: z-score of subpopulation abundance vs DMSO median, subpopulation auxotrophic for UM; higher = larger share of this subpopulation than in DMSO controls; details: 10 µM; 24 h; SM minimal medium; subpopulation (auxotrophy): UM
Summary of the method: as §1

[10] = tested on: Saccharomyces cerevisiae BY4741 SeMeCo community; assay: z-score of subpopulation abundance vs DMSO median, subpopulation auxotrophic for HL; higher = larger share of this subpopulation than in DMSO controls; details: 10 µM; 24 h; SM minimal medium; subpopulation (auxotrophy): HL
Summary of the method: as §1

[11] = tested on: Saccharomyces cerevisiae BY4741 SeMeCo community; assay: z-score of subpopulation abundance vs DMSO median, subpopulation auxotrophic for HLM; higher = larger share of this subpopulation than in DMSO controls; details: 10 µM; 24 h; SM minimal medium; subpopulation (auxotrophy): HLM
Summary of the method: as §1

[12] = tested on: Saccharomyces cerevisiae BY4741 SeMeCo community; assay: z-score of subpopulation abundance vs DMSO median, subpopulation auxotrophic for HUM; higher = larger share of this subpopulation than in DMSO controls; details: 10 µM; 24 h; SM minimal medium; subpopulation (auxotrophy): HUM
Summary of the method: as §1

[13] = tested on: Saccharomyces cerevisiae BY4741 SeMeCo community; assay: z-score of subpopulation abundance vs DMSO median, subpopulation auxotrophic for LUM; higher = larger share of this subpopulation than in DMSO controls; details: 10 µM; 24 h; SM minimal medium; subpopulation (auxotrophy): LUM
Summary of the method: as §1

[14] = tested on: Saccharomyces cerevisiae BY4741 SeMeCo community; assay: z-score of subpopulation abundance vs DMSO median, subpopulation auxotrophic for HLUM; higher = larger share of this subpopulation than in DMSO controls; details: 10 µM; 24 h; SM minimal medium; subpopulation (auxotrophy): HLUM
Summary of the method: as §1

[15] = tested on: Saccharomyces cerevisiae BY4741 SeMeCo community; assay: z-score of subpopulation abundance vs DMSO median, subpopulation auxotrophic for LU; higher = larger share of this subpopulation than in DMSO controls; details: 10 µM; 24 h; SM minimal medium; subpopulation (auxotrophy): LU
Summary of the method: as §1

[16] = tested on: Saccharomyces cerevisiae BY4741 SeMeCo community; assay: z-score of subpopulation abundance vs DMSO median, subpopulation auxotrophic for L; higher = larger share of this subpopulation than in DMSO controls; details: 10 µM; 24 h; SM minimal medium; subpopulation (auxotrophy): L
Summary of the method: as §1

Compound	mean cell size [1]	z-score of prototroph abundance [2]	z-score of subpopulation abundance [3]	z-score of subpopulation abundance [4]	z-score of subpopulation abundance [5]	z-score of subpopulation abundance [6]	z-score of subpopulation abundance [7]	z-score of subpopulation abundance [8]	z-score of subpopulation abundance [9]	z-score of subpopulation abundance [10]	z-score of subpopulation abundance [11]	z-score of subpopulation abundance [12]	z-score of subpopulation abundance [13]	z-score of subpopulation abundance [14]	z-score of subpopulation abundance [15]	z-score of subpopulation abundance [16]
CN1CCC(=C2c3ccccc3C=Cc3ccccc32)CC1 [Cyproheptadine hydrochloride]	12.61 ± 0.097	0.23	-0.18	0.43	-0.32	-0.35	-0.58	-0.56	-0.25	-0.02	-0.45	-0.68	-0.73	-0.08	–	–
C#C[C@]1(OC(C)=O)CC[C@H]2[C@@H]3CCC4=C[C@@H](OC(C)=O)CC[C@@H]4[C@H]3CC[C@@]21C [Ethynodiol diacetate]	12.3 ± 0.37	–	-0.73	-1.03	-0.43	0.57	–	–	-0.32	0.67	-0.54	-0.26	-0.12	0.38	–	–
O=C1NC(=O)C(c2ccccc2)(c2ccccc2)N1 [Phenytoin]	12.39 ± 0.12	-0.03	0.07	–	–	0.5	–	-0.49	0.49	–	–	–	0.38	-0.04	0.23	–
C#C[C@]1(O)CC[C@H]2[C@@H]3CCc4cc(O)ccc4[C@H]3CC[C@@]21C [Ethinyl Estradiol]	12.8 ± 0.2	1.23	–	–	0.36	-0.77	0	0.01	-1.64	-0.69	-0.72	-0.88	-1.48	-1.02	-1.41	-0.55
Cc1cnc(NC(=O)C2=C(O)c3ccccc3S(=O)(=O)N2C)s1 [Meloxicam]	12.77 ± 0.087	1.47	–	–	-0.59	–	-0.89	-0.61	-0.26	-0.41	-1.09	–	–	-0.98	-0.98	-0.61
CC1(C)S[C@@H]2[C@H](NC(=O)COc3ccccc3)C(=O)N2[C@H]1C(=O)O [Penicillin V potassium salt]	11.8 ± 0.2	0.29	0.91	0.95	-1.14	0.22	–	–	–	-0.72	-0.74	-0.23	–	-1.08	-0.1	–
CCCCOc1ccc(C(=O)CCN2CCCCC2)cc1 [Dyclonine HCl]	12.2 ± 0.23	–	0.29	-0.57	-0.1	–	-0.09	0.17	–	-0.74	-0.52	0.17	-0.27	-0.65	–	–
CC[C@H](C)C(=O)O[C@H]1C[C@@H](C)C=C2C=C[C@H](C)[C@H](CC[C@@H]3C[C@@H](O)CC(=O)O3)[C@H]21 [Lovastatin]	11.9 ± 0.13	-1.34	–	0.87	-0.06	–	0.4	0.59	1.08	–	0.86	–	0.48	0.35	0.16	-0.96
N[C@@H](CCC(=O)O)C(=O)O [(S)-Glutamic acid]	12.1 ± 0.22	0.18	–	0.05	0.17	0.15	-0.08	-0.75	-0.63	-0.27	0.07	-0.56	-0.99	–	-0.36	0.52
O=C1C(=O)c2ccccc2C(O)=C1C1CCC(c2ccc(Cl)cc2)CC1 (stereo unspecified) [Atovaquone]	–	-0.82	-0.46	-0.2	1.46	–	0.9	0.94	–	1.12	0.84	0.71	1.22	0.68	0.47	–
C[C@@H]1CC(=O)NN=C1c1ccc(NN=C(C#N)C#N)cc1 [Levosimendan]	–	-0.07	-0.05	–	-0.43	-0.47	0.22	0.25	0.05	–	-0.43	0.67	-0.29	–	–	-0.16
CCN1CCN(C(=O)N[C@@H](C(=O)N[C@@H]2C(=O)N3C(C(=O)O)=C(CSc4nnnn4C)CS[C@H]23)c2ccc(O)cc2)C(=O)C1=O [Cefoperazone]	12.5 ± 0.21	0.07	0.6	–	0.43	–	–	-0.48	0.26	0.07	–	-0.49	0.47	0.24	-0.39	–
CN(C)c1cc(NC(=O)CNC(C)(C)C)c(O)c2c1CC1CC3C(N(C)C)C(=O)C(C(N)=O)=C(O)C3(O)C(=O)C1=C2O (stereo unspecified) [Tigecycline]	–	0.44	–	0.22	–	–	-0.15	1.34	-0.23	–	0.02	–	-0.85	-0.04	-0.07	-1.67
CCCCCOc1ccc(-c2cc(-c3ccc(C(=O)N[C@H]4C[C@@H](O)[C@@H](O)NC(=O)[C@@H]5[C@@H](O)[C@@H](C)CN5C(=O)[C@H]([C@H](O)CC(N)=O)NC(=O)[C@H]([C@H](O)[C@@H](O)c5ccc(O)c(OS(=O)(=O)O)c5)NC(=O)[C@@H]5C[C@@H](O)CN5C(=O)[C@H]([C@@H](C)O)NC4=O)cc3)no2)cc1 [Micafungin Sodium]	–	-14.6	-8.01	-1.73	–	0.72	1.38	13.2	1.81	42.5	61.8	–	4.1	–	–	5.22
C/C(=C\C(=O)OCCCCCCCCC(=O)O)C[C@@H]1OC[C@H](C[C@@H]2O[C@H]2[C@@H](C)[C@H](C)O)[C@@H](O)[C@H]1O [Mupirocin calcium]	12.2 ± 0.29	-0.73	-0.19	1.26	0.77	-0.21	0.83	1.13	–	-0.37	-0.09	1.29	0.39	-0.25	–	-0.72
